Measurements from ChEMBL document CHEMBL1961873, “Compounds: GSK PKIS; Assays: Nanosyn kinase panel” (2012).

Legend:
[1] = molecular target: RAC-alpha serine/threonine-protein kinase (Homo sapiens) (UniProt P31749); settings: at 0.1 µM
[2] = molecular target: RAC-alpha serine/threonine-protein kinase (Homo sapiens) (UniProt P31749); settings: at 1 µM
[3] = molecular target: RAC-beta serine/threonine-protein kinase (Homo sapiens) (UniProt P31751); settings: at 0.1 µM
[4] = molecular target: RAC-beta serine/threonine-protein kinase (Homo sapiens) (UniProt P31751); settings: at 1 µM
[5] = molecular target: RAC-gamma serine/threonine-protein kinase (Homo sapiens) (UniProt Q9Y243); settings: at 0.1 µM
[6] = molecular target: RAC-gamma serine/threonine-protein kinase (Homo sapiens) (UniProt Q9Y243); settings: at 1 µM
[7] = molecular target: G protein-coupled receptor kinase 6 (Homo sapiens) (UniProt P43250); settings: at 0.1 µM
[8] = molecular target: G protein-coupled receptor kinase 6 (Homo sapiens) (UniProt P43250); settings: at 1 µM
[9] = molecular target: T1, Rhodopsin kinase GRK7 (Homo sapiens) (UniProt Q8WTQ7); settings: at 0.1 µM
T1 sequence (whole entry): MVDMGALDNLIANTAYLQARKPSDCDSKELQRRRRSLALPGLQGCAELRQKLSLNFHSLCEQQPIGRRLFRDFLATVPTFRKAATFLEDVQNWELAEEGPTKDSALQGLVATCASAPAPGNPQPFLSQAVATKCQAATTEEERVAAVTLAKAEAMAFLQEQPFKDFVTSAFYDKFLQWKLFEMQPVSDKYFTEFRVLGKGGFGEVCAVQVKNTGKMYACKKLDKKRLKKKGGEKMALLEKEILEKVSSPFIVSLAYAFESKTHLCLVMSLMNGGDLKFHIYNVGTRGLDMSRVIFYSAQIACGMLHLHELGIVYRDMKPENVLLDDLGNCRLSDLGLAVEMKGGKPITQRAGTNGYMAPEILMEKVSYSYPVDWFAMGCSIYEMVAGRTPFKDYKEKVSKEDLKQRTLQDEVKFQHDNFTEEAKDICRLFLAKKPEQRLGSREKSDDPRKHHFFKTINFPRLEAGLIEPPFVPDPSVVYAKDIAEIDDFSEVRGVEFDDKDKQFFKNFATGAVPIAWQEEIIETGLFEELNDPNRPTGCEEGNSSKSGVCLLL

[10] = molecular target: T1, Rhodopsin kinase GRK7 (Homo sapiens); settings: at 1 µM
[11] = molecular target: Serine/threonine-protein kinase MRCK alpha (Homo sapiens) (UniProt Q5VT25); settings: at 0.1 µM
[12] = molecular target: Serine/threonine-protein kinase MRCK alpha (Homo sapiens) (UniProt Q5VT25); settings: at 1 µM
[13] = molecular target: Serine/threonine-protein kinase MRCK beta (Homo sapiens) (UniProt Q9Y5S2); settings: at 0.1 µM
[14] = molecular target: Serine/threonine-protein kinase MRCK beta (Homo sapiens) (UniProt Q9Y5S2); settings: at 1 µM
[15] = molecular target: Ribosomal protein S6 kinase alpha-5 (Homo sapiens) (UniProt O75582); settings: at 0.1 µM
[16] = molecular target: Ribosomal protein S6 kinase alpha-5 (Homo sapiens) (UniProt O75582); settings: at 1 µM
[17] = molecular target: Ribosomal protein S6 kinase alpha-4 (Homo sapiens) (UniProt O75676); settings: at 0.1 µM
[18] = molecular target: Ribosomal protein S6 kinase alpha-4 (Homo sapiens) (UniProt O75676); settings: at 1 µM
[19] = molecular target: Ribosomal protein S6 kinase beta-1 (Homo sapiens) (UniProt P23443); settings: at 0.1 µM
[20] = molecular target: Ribosomal protein S6 kinase beta-1 (Homo sapiens) (UniProt P23443); settings: at 1 µM

Chain of Serine/threonine-protein kinase MRCK beta (Homo sapiens) (Q9Y5S2 whole entry): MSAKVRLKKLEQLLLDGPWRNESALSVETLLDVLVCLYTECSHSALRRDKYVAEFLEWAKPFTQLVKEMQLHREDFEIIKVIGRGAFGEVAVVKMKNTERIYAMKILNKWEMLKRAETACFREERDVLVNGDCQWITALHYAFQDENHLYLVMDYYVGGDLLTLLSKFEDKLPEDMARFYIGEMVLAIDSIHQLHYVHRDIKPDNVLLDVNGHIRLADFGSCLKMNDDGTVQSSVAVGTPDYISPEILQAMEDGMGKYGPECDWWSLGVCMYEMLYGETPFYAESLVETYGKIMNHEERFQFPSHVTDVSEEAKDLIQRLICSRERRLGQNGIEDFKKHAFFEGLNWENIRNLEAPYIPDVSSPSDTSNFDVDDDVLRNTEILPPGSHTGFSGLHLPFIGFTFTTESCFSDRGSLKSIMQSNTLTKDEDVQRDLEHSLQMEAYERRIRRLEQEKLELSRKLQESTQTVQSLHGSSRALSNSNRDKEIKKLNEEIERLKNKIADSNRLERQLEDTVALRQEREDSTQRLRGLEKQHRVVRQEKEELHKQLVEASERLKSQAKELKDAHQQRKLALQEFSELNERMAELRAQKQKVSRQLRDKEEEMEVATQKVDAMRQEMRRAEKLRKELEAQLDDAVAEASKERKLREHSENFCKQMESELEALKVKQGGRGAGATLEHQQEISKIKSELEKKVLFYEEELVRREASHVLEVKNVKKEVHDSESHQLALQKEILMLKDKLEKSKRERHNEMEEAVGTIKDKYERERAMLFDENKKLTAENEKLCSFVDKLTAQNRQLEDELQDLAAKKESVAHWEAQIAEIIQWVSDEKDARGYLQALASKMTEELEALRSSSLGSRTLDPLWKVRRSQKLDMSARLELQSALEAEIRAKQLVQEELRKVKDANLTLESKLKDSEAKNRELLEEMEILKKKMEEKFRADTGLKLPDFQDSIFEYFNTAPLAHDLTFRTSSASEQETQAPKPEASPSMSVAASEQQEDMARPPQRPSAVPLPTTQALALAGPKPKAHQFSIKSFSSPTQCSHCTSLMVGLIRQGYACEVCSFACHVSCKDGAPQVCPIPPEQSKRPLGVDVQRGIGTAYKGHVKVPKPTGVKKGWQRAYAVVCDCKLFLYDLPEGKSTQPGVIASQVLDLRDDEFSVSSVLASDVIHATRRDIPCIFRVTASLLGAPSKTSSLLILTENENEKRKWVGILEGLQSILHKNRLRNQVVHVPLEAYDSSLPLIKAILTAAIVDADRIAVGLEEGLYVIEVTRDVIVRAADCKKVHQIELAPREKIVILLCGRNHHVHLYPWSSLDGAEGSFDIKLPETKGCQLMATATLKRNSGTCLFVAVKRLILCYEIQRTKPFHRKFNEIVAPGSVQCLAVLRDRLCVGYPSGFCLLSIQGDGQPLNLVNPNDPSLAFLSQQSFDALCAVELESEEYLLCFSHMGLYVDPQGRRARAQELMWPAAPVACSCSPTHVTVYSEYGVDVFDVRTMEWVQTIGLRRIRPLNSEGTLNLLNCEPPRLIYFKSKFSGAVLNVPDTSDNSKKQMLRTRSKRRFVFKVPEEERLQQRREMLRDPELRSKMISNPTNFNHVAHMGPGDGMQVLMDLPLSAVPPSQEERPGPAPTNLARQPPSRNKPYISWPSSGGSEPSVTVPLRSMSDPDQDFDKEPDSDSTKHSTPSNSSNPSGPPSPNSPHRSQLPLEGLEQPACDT
Chain of RAC-beta serine/threonine-protein kinase (Homo sapiens) (P31751 whole entry): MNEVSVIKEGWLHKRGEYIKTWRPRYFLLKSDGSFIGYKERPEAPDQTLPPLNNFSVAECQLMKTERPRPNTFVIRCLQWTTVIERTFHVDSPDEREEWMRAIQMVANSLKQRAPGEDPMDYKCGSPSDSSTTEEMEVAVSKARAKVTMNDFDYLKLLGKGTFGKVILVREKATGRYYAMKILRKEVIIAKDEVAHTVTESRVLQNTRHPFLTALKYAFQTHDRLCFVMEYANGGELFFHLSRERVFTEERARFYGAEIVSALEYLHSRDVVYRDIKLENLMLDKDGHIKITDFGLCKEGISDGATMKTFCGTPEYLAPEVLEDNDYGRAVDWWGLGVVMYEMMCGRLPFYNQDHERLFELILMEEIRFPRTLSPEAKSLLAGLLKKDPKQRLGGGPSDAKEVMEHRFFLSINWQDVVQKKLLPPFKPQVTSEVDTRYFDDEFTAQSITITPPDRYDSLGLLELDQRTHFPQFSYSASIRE
Chain of Ribosomal protein S6 kinase beta-1 (Homo sapiens) (P23443 whole entry, looked up): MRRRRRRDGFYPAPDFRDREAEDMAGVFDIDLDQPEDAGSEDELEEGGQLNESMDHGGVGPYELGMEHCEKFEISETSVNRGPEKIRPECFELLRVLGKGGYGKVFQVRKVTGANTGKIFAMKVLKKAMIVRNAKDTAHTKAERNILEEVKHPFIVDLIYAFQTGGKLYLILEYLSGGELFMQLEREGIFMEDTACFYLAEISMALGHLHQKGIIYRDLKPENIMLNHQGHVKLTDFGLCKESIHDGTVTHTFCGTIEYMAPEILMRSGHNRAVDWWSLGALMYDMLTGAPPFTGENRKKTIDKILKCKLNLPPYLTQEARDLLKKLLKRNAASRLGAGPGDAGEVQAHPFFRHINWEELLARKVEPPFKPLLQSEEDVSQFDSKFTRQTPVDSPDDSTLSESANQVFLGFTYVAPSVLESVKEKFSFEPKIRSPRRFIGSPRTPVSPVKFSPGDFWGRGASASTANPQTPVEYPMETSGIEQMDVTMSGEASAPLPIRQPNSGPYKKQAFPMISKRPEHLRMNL
Chain of Ribosomal protein S6 kinase alpha-5 (Homo sapiens) (O75582 whole entry, looked up): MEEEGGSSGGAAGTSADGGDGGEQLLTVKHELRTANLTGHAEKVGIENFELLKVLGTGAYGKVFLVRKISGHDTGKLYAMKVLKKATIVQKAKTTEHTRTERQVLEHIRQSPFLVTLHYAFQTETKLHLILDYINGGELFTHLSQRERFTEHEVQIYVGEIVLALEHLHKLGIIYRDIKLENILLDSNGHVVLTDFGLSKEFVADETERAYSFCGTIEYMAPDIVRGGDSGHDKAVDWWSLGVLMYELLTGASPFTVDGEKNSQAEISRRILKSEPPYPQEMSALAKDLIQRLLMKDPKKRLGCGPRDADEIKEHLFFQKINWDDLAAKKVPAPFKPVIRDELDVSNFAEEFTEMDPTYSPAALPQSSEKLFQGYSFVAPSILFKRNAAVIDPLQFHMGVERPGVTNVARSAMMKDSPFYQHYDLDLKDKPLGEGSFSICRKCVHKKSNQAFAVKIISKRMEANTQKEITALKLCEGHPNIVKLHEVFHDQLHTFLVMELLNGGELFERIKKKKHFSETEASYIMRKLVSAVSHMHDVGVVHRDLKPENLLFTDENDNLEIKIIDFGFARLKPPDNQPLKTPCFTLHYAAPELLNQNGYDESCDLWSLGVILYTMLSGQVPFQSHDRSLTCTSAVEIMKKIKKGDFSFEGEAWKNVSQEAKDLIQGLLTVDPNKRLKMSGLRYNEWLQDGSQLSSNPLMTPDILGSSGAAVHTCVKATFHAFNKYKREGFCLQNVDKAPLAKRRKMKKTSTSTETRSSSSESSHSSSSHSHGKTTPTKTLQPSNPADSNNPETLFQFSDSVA
Chain of RAC-alpha serine/threonine-protein kinase (Homo sapiens) (P31749 whole entry): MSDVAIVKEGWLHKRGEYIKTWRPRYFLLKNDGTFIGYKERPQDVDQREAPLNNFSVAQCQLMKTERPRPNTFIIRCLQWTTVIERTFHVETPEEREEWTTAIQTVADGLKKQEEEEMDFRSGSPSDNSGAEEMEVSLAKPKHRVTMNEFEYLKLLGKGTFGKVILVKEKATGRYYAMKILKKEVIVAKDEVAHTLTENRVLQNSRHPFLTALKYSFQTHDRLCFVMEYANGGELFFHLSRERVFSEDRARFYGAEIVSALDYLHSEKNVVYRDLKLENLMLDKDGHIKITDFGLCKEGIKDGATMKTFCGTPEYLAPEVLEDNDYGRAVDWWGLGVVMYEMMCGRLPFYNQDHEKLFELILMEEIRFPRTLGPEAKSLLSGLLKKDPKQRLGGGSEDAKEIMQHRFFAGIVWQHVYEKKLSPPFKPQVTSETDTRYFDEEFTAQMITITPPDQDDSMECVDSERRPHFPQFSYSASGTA
Chain of RAC-gamma serine/threonine-protein kinase (Homo sapiens) (Q9Y243 whole entry): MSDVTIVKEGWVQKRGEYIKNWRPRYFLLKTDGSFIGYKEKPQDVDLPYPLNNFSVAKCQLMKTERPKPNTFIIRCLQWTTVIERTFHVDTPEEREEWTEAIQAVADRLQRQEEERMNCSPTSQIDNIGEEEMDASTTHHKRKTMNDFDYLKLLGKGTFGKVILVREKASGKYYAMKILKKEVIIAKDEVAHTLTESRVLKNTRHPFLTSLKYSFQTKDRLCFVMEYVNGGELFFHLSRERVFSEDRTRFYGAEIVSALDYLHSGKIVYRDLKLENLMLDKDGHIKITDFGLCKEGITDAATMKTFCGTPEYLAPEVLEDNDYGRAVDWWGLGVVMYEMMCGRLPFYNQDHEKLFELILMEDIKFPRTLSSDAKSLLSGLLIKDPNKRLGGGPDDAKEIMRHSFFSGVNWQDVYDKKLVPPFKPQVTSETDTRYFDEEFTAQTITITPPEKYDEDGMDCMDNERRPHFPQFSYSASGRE
Chain of G protein-coupled receptor kinase 6 (Homo sapiens) (P43250 whole entry, looked up): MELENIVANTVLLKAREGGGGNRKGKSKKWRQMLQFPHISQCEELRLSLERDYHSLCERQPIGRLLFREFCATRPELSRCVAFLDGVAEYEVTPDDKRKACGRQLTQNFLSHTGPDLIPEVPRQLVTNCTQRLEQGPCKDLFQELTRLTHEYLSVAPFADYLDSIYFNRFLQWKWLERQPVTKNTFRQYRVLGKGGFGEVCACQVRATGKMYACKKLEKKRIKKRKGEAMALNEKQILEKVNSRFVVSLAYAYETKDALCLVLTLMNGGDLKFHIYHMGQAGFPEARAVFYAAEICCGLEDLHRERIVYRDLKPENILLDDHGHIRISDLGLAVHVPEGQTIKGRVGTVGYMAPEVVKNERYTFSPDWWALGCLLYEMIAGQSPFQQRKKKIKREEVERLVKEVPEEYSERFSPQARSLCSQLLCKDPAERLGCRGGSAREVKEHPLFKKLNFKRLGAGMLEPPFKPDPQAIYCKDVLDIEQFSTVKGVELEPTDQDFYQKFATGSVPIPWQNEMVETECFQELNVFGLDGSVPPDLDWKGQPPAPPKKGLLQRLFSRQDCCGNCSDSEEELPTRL

Compound | inhibition [1] [%] | inhibition [2] [%] | inhibition [3] [%] | inhibition [4] [%] | inhibition [5] [%] | inhibition [6] [%] | inhibition [7] [%] | inhibition [8] [%] | inhibition [9] [%] | inhibition [10] [%] | inhibition [11] [%] | inhibition [12] [%] | inhibition [13] [%] | inhibition [14] [%] | inhibition [15] [%] | inhibition [16] [%] | inhibition [17] [%] | inhibition [18] [%] | inhibition [19] [%] | inhibition [20] [%]
[O-][S+]1CCN(Cc2ccc(-c3ccc4ncnc(Nc5ccc(OCc6ccccc6)c(F)c5)c4c3)o2)CC1 | 0.83 | -0.19 | 2.53 | 0.9 | 0.99 | 1.21 | 3.78 | -2.01 | 1.86 | -0.58 | 0.13 | -0.47 | -0.5 | 0.8 | 1.59 | 1.41 | -0.07 | 2.42 | 0.52 | 0.86
CC(=O)Nc1cccc(C#Cc2cncnc2Nc2ccc(OCc3cccc(F)c3)c(Cl)c2)n1 | -0.69 | 0.42 | -1.3 | -0.21 | -1.1 | -0.11 | 0.73 | 6.19 | 1.16 | 11.2 | 2.04 | 4.47 | 0.72 | 3.16 | 8.63 | 10.1 | 2.79 | 4.81 | 0.05 | 0.93
c1cnn2ncc(-c3ccnc(Nc4ccc5c(c4)OCCO5)n3)c2c1 | 0.86 | 0.95 | 2.29 | 1.47 | 1.09 | 2.1 | 7.21 | 4.01 | 4.35 | 2.89 | -0.46 | 0.87 | 1.21 | 1.8 | 4.5 | 6.82 | 2.97 | 6.51 | 1.67 | 5.63
Nc1ncnc2occ(-c3ccc(NC(=O)Nc4cc(C(F)(F)F)cc(C(F)(F)F)c4)cc3)c12 | -0.23 | 0.58 | 1.95 | 2.09 | 1.26 | 1.13 | -2.78 | -6.02 | -0.71 | -8.6 | -0.38 | -1.97 | 0.11 | 1.52 | 3.6 | 25.2 | -0.06 | 20.1 | 17 | 65.8
COc1cc(C=NNc2ncnc3c2cnn3-c2ccccc2)ccc1O | 0.7 | -1.12 | 2.4 | -2.91 | 1.08 | -1.19 | 1.52 | -6.34 | -0.04 | -4.38 | 0.09 | 3.38 | 1.02 | 2.48 | -3.81 | -1.13 | 1.6 | 4.55 | 2.72 | 10.3
CCn1c(-c2nonc2N)nc2cncc(C(=O)N3CC[C@H](N)C3)c21 | 3.33 | 19.5 | 3.72 | 13.3 | 5.44 | 32.9 | 6.84 | 8.03 | 3.41 | 10.7 | 14.5 | 68.7 | 23.1 | 67.2 | 67.9 | 81.4 | 44.5 | 74.3 | 32.9 | 80.3
O=C(Nc1n[nH]c2nc(-c3ccco3)c(Br)cc12)C1CC1 | 0.59 | 0.53 | 2.1 | 2.15 | 0.47 | 1.46 | -0.71 | -0.55 | 3.55 | 4.09 | 0.4 | -0.6 | 1.27 | 0.57 | 3.55 | 1.89 | 0.7 | 2.64 | 1.19 | 2.07
N#Cc1c(NC(=O)c2cccc3ccccc23)sc2c1CCCC2 | 0.5 | 0.48 | 1.74 | 2.41 | 1.33 | 1.85 | 3.58 | 3.47 | 2.52 | 6.83 | -0.22 | -0.12 | 0.93 | 1.57 | 7.78 | 6.93 | 1.95 | 2.56 | 1.14 | 2.63
CCCN1CCC=C(c2ccc(Nc3nc(Nc4ccccc4C(N)=O)c4cc[nH]c4n3)c(C)c2)C1 | 0.97 | 1.22 | 1.3 | 1.5 | -0.2 | 5.51 | 6.79 | 31.4 | 11.2 | 20.5 | 5.2 | 9.75 | 0.66 | 4.44 | 4.46 | 6.4 | 1.37 | 5.28 | 0.98 | 6.39
COC(=O)Nc1nc2cc(Oc3ccc(NC(=O)Nc4cccc(C(=O)O)c4)cc3)ccc2[nH]1 | -2.71 | -3.33 | -3.47 | -2.42 | -1.3 | -3.6 | 2 | -0.77 | 1.5 | -3.21 | 1.42 | 1.5 | -0.52 | -1.21 | -0.25 | 1.28 | 1.24 | 2.84 | 0.88 | 0.91
CS(=O)(=O)Nc1ccc(N/C=C2\C(=O)Nc3ccccc32)cc1 | -2.28 | -2.1 | -3.92 | -2.28 | -3.25 | 1.91 | -1.94 | 0.5 | -1.39 | -5.45 | -2.44 | -0.5 | 0.24 | -0.45 | -1.26 | -0.97 | -0.53 | 7.44 | -0.58 | 3.4
COc1cc2ncn(-c3cc(OCc4ccccc4Cl)c(C(N)=O)s3)c2cc1OC | -1.2 | -0.21 | -0.21 | 0.92 | 1.15 | -1.17 | 2.37 | 5.7 | -0.82 | 9.44 | -0.28 | 2.18 | 0.86 | 1.67 | -5.34 | -5.25 | 0.79 | 3.02 | 0.47 | 0.64
CCn1c(-c2nonc2N)nc2ccncc21 | 0.31 | 0.51 | 0.98 | 1.01 | -0.4 | -0.73 | 0.85 | -3.7 | 0.19 | 2.02 | 1.72 | 1.13 | 0.86 | 0.41 | 1.63 | 2.9 | 0.33 | 2.82 | 1.28 | 3.8
NS(=O)(=O)c1ccc(N/N=C2\C(=O)Nc3ccc(C(=O)NCCc4c[nH]cn4)cc32)cc1 | 1.49 | 0.74 | 3.41 | 1.59 | 1.65 | 2.39 | 5.89 | 9.39 | 5.2 | 7.5 | -0.15 | 2.43 | 1.24 | 2.13 | 4.49 | 5.44 | 4.34 | 18.7 | 2.49 | 8.75
